Compounds with a hit are over-represented: about 5.9% of the library has one in this group of screens.
S2 tox: reduces viability in counter-screen for ATXN expression inhibitors | S2 cells (HEK-293 line with an ATXN2-luciferase reporter) viability, CellTiter-Fluor protease fluorescence, 24 h | Potency, µM (titrated, usually from 56.7 µM), hits mostly cytotoxic | 0.49% of 400,000 active | AID 651635; further: nearly all actives have a fitted effect of over 40% in size
ATXN2 expr inh: inhibitors of ATXN2 expression; HEK-293 ATXN2-luciferase reporter, luminescence, 24 h; AID 1745845; Potency, µM (titrated, usually from 57 µM), hits mostly inhibitors; 0.72% of 360,000 active; further: nearly all actives have a fitted effect of over 55% in size
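ATXN2-luciferase reporter cells (luciferase flanked by upstream and downstream ATXN2 gene portions) were treated 24 h at 37 °C with compounds at up to 57 uM. SteadyGlo luminescence gave expression; GF-AFC fluorescence gave viability.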
HepG2 tox: counter-screen for TGF-b inhibitors: cytotoxicity in HepG2 cells; Potency, µM (highest dose often 46.1 µM), hits mostly cytotoxic; HepG2 CAGA-GFP viability, ATP luminescence, 18 h; 0.76% of 410,000 active
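HepG2 CAGA-GFP cells (1000/well, DMEM with 1% FBS) received compound, then TGF-beta at 500 pg/mL final, and were incubated 18 hours at 37 degrees C. Viability was read by CellTiter-Glo luminescence. Media-only wells were set as complete cell-killing and DMSO as no toxicity.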
KB-3-1 cytotox: KB-3-1 parental cell cytotoxicity. KB-3-1 viability, CellTiter-Glo ATP luminescence, 72 h. AID 1347075. Potency, µM (top dose mostly 46.1 µM), most hits filed as cytotoxic. 1.4% of 400,000 active; further: nearly all actives have a fitted effect of over 60% in size
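Multi-concentration cytotoxicity screen in KB-3-1 cells grown in DMEM lacking phenol red with 10% FBS. After 72 h at 37 °C with compound, ATP-dependent luminescence was recorded.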
TGFb inhibitor: TGF-b pathway inhibition; HepG2 CAGA-GFP TGF-b/SMAD3 reporter, GFP fluorescence, 18 h; TGF-beta stimulated, 500 pg/mL final; Potency, µM (doses to about 46.1 µM), usual class: inhibitors; 1.2% of 410,000 active; further: nearly all actives have a fitted effect of over 65% in size
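HEPG2 CAGA-GFP cells (1000/well, DMEM with 1% FBS) were pre-incubated 2 h at 37 degrees C, given compound by pin tool, then stimulated with TGF-beta at 500 pg/mL final for 18 h before per-cell GFP fluorescence imaging.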
KB-V1 MDR tox: kills drug-selected multidrug resistant KB-V1 cells | KB-V1 MDR cells viability, CellTiter-Glo, 72 h | Potency, µM (top dose mostly 46.1 µM), most hits filed as cytotoxic | 3.4% of 400,000 active | AID 1347076; further: nearly all actives have a fitted effect of over 60% in size
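Cytotoxicity toward P-gp-expressing KB-V1 cells was determined as loss of CellTiter-Glo luminescence after 72 h at 37 degrees C. Compounds were tested in quantitative HTS format across a concentration range, with curves fitted to normalized data.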
A number is an active result; – = inactive; ? = inconclusive; · = no result shown. The call rests on the fitted dose curve; in most records, active means well fitted curve in the direction sought with a large enough effect; inconclusive means small, poorly fitted or top-dose-only effect, or another doubt; inactive means no such curve, though single readings can be large; an effect the other way counts as inactive or inconclusive.

SMILES	S2 tox	ATXN2 expr inh	HepG2 tox	KB-3-1 cytotox	TGFb inhibitor	KB-V1 MDR tox
Cn1c(Cn2nnc3ccccc32)nnc1SCC(=O)N1c2ccccc2Sc2ccccc21	–	–	–	–	–	16.4µM
C=CCn1c(=O)n([C@@H]2O[C@H](CO)[C@@H](O)[C@H]2O)c2nc(N)[nH]c(=O)c21	–	–	·	·	·	·
O=C(Nc1ccccc1)c1cccc(N2CCCS2(=O)=O)c1	–	–	–	–	–	–
CSc1nc(SCC(=O)NCc2ccco2)c2c3c(sc2n1)COC(C)(C)C3	–	–	–	–	–	3.66µM
Oc1cc(Nc2ccncc2)cc2cccnc12	–	–	–	–	?	–
Cc1cc(NC2=CC(=O)C(=O)c3ccccc32)no1	?	–	–	?	?	18µM
CC(C)CC(=O)N1C/C=C\C[C@@H](c2ccc(Cl)cc2)N(Cc2ccc(Cl)cc2)C(=O)[C@@H]1Cc1ccccc1	·	·	–	?	?	?
CCOc1ccc(N(CC)C(=O)c2cc3c(s2)-c2ccc(Cl)cc2SC3)cc1	–	–	–	?	?	–
CCOc1ccc(NC(=O)c2ccccn2)cc1	–	10µM	–	?	?	20.6µM
CCC(C)NC(=O)CSc1nc2n[nH]c(C)c2c(=N)n1-c1ccc(C)c(Cl)c1 (stereo not given)	–	–	–	–	?	–
CC(O)(c1cccc(F)c1)c1nc(/C=C/c2ccccc2)cs1 (stereo not given)	–	–	–	–	?	–
COc1cccc(NC(=O)Cn2c(=O)n(CCc3ccccc3)c(=O)c3c4c(sc32)CN(C(C)=O)CC4)c1	–	–	–	–	–	–
CCc1nc2ccc(C(=O)NCC3CCCCC3)cn2c1N(C)Cc1ccc(OC)cc1	?	?	–	–	?	?
CCOC(=O)N1CCN(C(=O)c2ccc(N(Cc3ccc(C)cc3)S(C)(=O)=O)cc2)CC1	–	–	–	–	–	18µM
CSc1ccc(C(O)c2ncc(-c3ccc(F)cc3)[nH]2)cc1 (stereo not given)	–	–	–	–	–	–
CC(C)(C)NC(=O)[C@H]1CC[C@H]2[C@@H]3CC=C4C=C(C(=O)O)CC[C@]4(C)[C@H]3CC[C@]12C	–	·	·	·	·	·
CCOc1ccc(C(=O)Nc2cc(C)ccn2)cc1	–	?	14.1µM	?	–	13µM
Cc1ccc(CNC(=O)c2nc(SCc3ccc(F)cc3)ncc2Cl)cc1	·	·	–	·	–	·
O=C1OCCN1C(=O)[C@H]1[C@H](c2ccc(F)cc2)C(c2ccc(F)cc2)=NN1c1ccc(Br)cc1	–	–	–	–	11µM	?
CC(=O)c1cc(Cl)ccc1OC(=O)c1ccco1	–	–	–	–	–	–
CCCc1nc(NCc2ccccn2)c2nnn(Cc3ccccc3F)c2n1	–	–	–	?	–	2.9µM
CCc1cc2c(=O)c(-c3nc4ccccc4[nH]3)coc2cc1OC(=O)N1CCOCC1	–	–	–	?	–	3.3µM
CCc1nnc(NC(=O)CSc2nnc(C3CCCCC3)n2-c2cccc(Cl)c2)s1	–	–	–	–	–	4.11µM
Nc1[nH]c(C(=O)c2ccccc2)c(-c2ccc(Cl)cc2)c1C(=O)NCCc1c[nH]c2ccccc12	?	–	·	?	·	–
COc1ccc(-c2csc3ncnc(N4CCN(c5ccccc5OC)CC4)c23)cc1	?	32µM	–	?	?	?
SMILES	S2 tox	ATXN2 expr inh	HepG2 tox	KB-3-1 cytotox	TGFb inhibitor	KB-V1 MDR tox
CCCn1cnnc1CNC(=O)[C@H]1O[C@@H](n2ccc(=O)[nH]c2=O)[C@H](O)[C@@H]1O	–	–	–	–	–	18µM
CCN(CC)c1ccc(C(=O)NNC(=O)CCl)cc1	?	–	–	?	–	–
COc1ccccc1-c1ccc(C(=O)N(C)CC2COCCO2)c(N2CCN(c3ccccc3F)CC2)n1 (stereo not given)	–	·	·	·	·	·
Cc1cccc2c(C(=O)N3CCN(C(=O)c4ccco4)CC3)cc(-c3cccc(Br)c3)nc12	?	?	–	?	?	9.2µM
COc1ccc(OC)c(CCNC(=O)CCc2cn(Cc3cc(C)ccc3C)c3ccccc23)c1	·	·	–	·	–	·
O=C(COc1ccccc1F)Nc1ccc2[nH]c(=O)[nH]c2c1	?	–	–	?	–	6.5µM
Cc1cccc(-c2nc3c(c(SCC(=O)N4CCOCC4)n2)Cc2c(CO)cnc(C)c2O3)c1	–	–	–	15µM	–	–
Cc1ccc(C2=NN3C(C(=O)c4ccccc4)Oc4ccccc4C3C2)cc1 (stereo not given)	–	–	–	–	–	–

Screens from PubChem.
